SMILES strings stand for the structures. Out of some 39,000 compounds screened, about 3,300 (8.5%) were called active. This excerpt belongs to a sample that is enriched for actives.

This experiment has as its system HepG2. In words: cytotoxicity call (relative viability < 0.9). To be noted: 10 µM.
With `C[C@H]1CN([C@@H](C)CO)C(=O)c2cc(NC(=O)CCCCCC(=O)Nc3ccccc3N)ccc2O[C@@H]1CN(C)C(=O)Nc1cccc2ccccc12`, the cytotoxicity call is “inactive”.
The result for `C[C@@H]1CN([C@@H](C)CO)C(=O)c2cc(NC(=O)CCN3CCOCC3)ccc2O[C@@H]1CN(C)Cc1ccccc1` reads “inactive”; that for `COc1ccccc1NC(=O)N(C)C[C@@H]1Oc2ncc(C#CCN(C)C)cc2C(=O)N([C@@H](C)CO)C[C@@H]1C`, “inactive”; that for `CN(CCCCCCCCCCN(C)C(=O)Oc1cccc([N+](C)(C)C)c1)C(=O)Oc1cccc([N+](C)(C)C)c1`, “inactive”.
The result for `Cc1ccccc1S(=O)(=O)N1C[C@@H](O)COC[C@@H]2O[C@H](CC(=O)NCCc3ccncc3)CC[C@H]21` reads “inactive”; that for `O=C(Cn1ccc([N+](=O)[O-])n1)N1CCOCC1`, “inactive”.
The result for `COc1ccc(S(=O)(=O)N(C)C[C@H]2Oc3ccc(N(C)C)cc3C(=O)N([C@@H](C)CO)C[C@H]2C)cc1` reads “inactive”; that for `COc1ccc(S(=O)(=O)Nc2ccc3c(c2)C(=O)N([C@H](C)CO)C[C@H](C)[C@@H](CN(C)CC2CCCCC2)OCCCC[C@H](C)O3)cc1`, “inactive”.
For `Cc1ccc(S(=O)(=O)N(C)C[C@@H]2Oc3ccc(NS(C)(=O)=O)cc3C(=O)N([C@@H](C)CO)C[C@H]2C)cc1`, the cytotoxicity call is “inactive”.
Turning to `C[C@@H]1CN([C@H](C)CO)C(=O)c2cccc(NC(=O)Nc3ccc(F)cc3)c2O[C@@H]1CN(C)C(=O)Nc1ccc(C(F)(F)F)cc1`, the cytotoxicity call is “inactive”.
On to `Cl.O=C(c1ccc(OCCN2CCCCC2)cc1)c1c(-c2ccc(O)cc2)sc2cc(O)ccc12`, for which the cytotoxicity call is “active”.
The result for `COc1ccc(CN(C)C[C@H]2OCCCC[C@H](C)Oc3ccc(NC(=O)CCC(F)(F)F)cc3C(=O)N([C@H](C)CO)C[C@H]2C)cc1` reads “active”.
With `C[C@@H]1CN([C@H](C)CO)C(=O)c2cc(NC(=O)NC3CCCCC3)ccc2O[C@@H](C)CCCCO[C@H]1CN(C)Cc1ccc(C(F)(F)F)cc1`, the cytotoxicity call was “inactive”.
As for `COCC#Cc1ccc2c(c1)O[C@H](CN(C)S(=O)(=O)c1cccc(F)c1)[C@@H](C)CN([C@H](C)CO)S2(=O)=O`, the entry is “inactive”; as for `C[C@@H]1CN([C@H](C)CO)C(=O)CCCn2cc(nn2)CO[C@@H]1CN(C)C(=O)CCCN(C)C`, “inactive”.
The result for `C=C1C(=O)OC2C1CCC(C)=CCCC1(C)OC21` (stereo unspecified) reads “active”; that for `NS(=O)(=O)c1ccc(NC(=O)C2CC2)cc1`, “active”.
Take `C[C@H](CO)N1C[C@H](C)[C@H](CN(C)S(C)(=O)=O)Oc2ccc(NC(=O)NC3CCCCC3)cc2CC1=O`: the cytotoxicity call was “inactive”.
As for `C[S+](CC[C@H](N)C(=O)O)C[C@H]1O[C@@H](n2cnc3c(N)ncnc32)[C@H](O)[C@@H]1O` (stereo partly specified), the entry is “inactive”; as for `C[C@@H]1CN([C@@H](C)CO)S(=O)(=O)c2ccc(-c3cccc(C#N)c3)cc2O[C@H]1CN(C)C(=O)c1ccncc1`, “inactive”.
As for `C[C@@H]1CN([C@H](C)CO)C(=O)c2cc(NC(=O)Nc3ccccc3)ccc2O[C@@H]1CN(C)S(=O)(=O)c1cn(C)cn1`, the entry is “inactive”.
The result for `C[C@H](CO)N1C[C@H](C)[C@@H](CN(C)Cc2ccc(Oc3ccccc3)cc2)Oc2ccc(NC(=O)CCCN(C)C)cc2CC1=O` reads “inactive”; that for `CC(C)N1C[C@@H](C)[C@H](CN(C)S(=O)(=O)c2ccc(F)cc2)OCCCC[C@H](C)Oc2ccc(NC(=O)Nc3ccccc3)cc2C1=O`, “inactive”; that for `C[C@@H]1CN([C@@H](C)CO)C(=O)c2cc(NC(=O)Nc3ccc(C(F)(F)F)cc3)ccc2O[C@@H](C)CCCCO[C@@H]1CN(C)Cc1ccncc1`, “active”.
Turning to `C=CCNC(=O)[C@H]1[C@@H]2C(=O)O[C@@H](c3ccccc3)[C@@H](c3ccccc3)N2[C@@H](c2ccc(OCCO)cc2)[C@]12C(=O)Nc1ccc(C#CC3=CCCCC3)cc12`, the cytotoxicity call is “inactive”.
As for `C[C@@H]1CN([C@H](C)CO)C(=O)Cc2cc(NC(=O)C3CC3)ccc2O[C@H]1CN(C)Cc1ccc(C(=O)O)cc1`, the cytotoxicity call was “inactive”.
As to `C[C@H](CO)N1C[C@H](C)[C@H](CN(C)S(=O)(=O)c2cccs2)Oc2ccc(NS(=O)(=O)c3ccccc3)cc2CC1=O`, the cytotoxicity call is “inactive”.
As for `C[C@@H]1CCCCO[C@@H](CN(C)S(=O)(=O)c2ccc(F)cc2)[C@@H](C)CN([C@H](C)CO)C(=O)c2cc(NC(=O)Nc3ccc4c(c3)OCO4)ccc2O1`, the entry is “inactive”; as for `COc1ccccc1C(=O)Nc1ccc2c(c1)C(=O)N(C)[C@@H]1CC[C@H](CC(=O)NCCc3ccncc3)O[C@@H]1CO2`, “inactive”; as for `COc1ccc(NC(=O)N(C)C[C@H]2OCCCC[C@H](C)Oc3ccc(NC(=O)Nc4ccccc4)cc3C(=O)N([C@@H](C)CO)C[C@H]2C)cc1`, “inactive”.
The result for `Cc1ccc(S(=O)(=O)Nc2ccc3c(c2)C(=O)N([C@H](C)CO)C[C@@H](C)[C@H](CN(C)S(=O)(=O)c2ccc(F)cc2)OCCCC[C@@H](C)O3)cc1` reads “inactive”; that for `C[C@@H]1CCCCO[C@@H](CN(C)S(C)(=O)=O)[C@@H](C)CN([C@H](C)CO)C(=O)c2cc(NS(=O)(=O)c3ccc(F)cc3)ccc2O1`, “inactive”; that for `C[C@@H]1CN([C@H](C)CO)C(=O)Cc2cc(NC(=O)Nc3ccc(F)cc3)ccc2O[C@H]1CN(C)Cc1ccc(-c2ccccc2)cc1`, “active”.
For the compound `C[C@@H]1CN([C@H](C)CO)C(=O)c2cccc(NS(=O)(=O)c3ccc(Cl)cc3)c2O[C@H]1CN(C)Cc1ccc(C(=O)Nc2ccccc2N)cc1`, the cytotoxicity call was “inactive”.
As for `COCC(=O)NCc1cc(=O)n2c(n1)CN(c1ncccn1)CCC2`, the entry is “inactive”; as for `NNC(=S)NCc1ccc(F)cc1`, “inactive”.
Turning to `Nc1nnc(-c2ccno2)o1`, the cytotoxicity call was “inactive”.
The result for `CCCN(C)C[C@@H]1OCCCC[C@H](C)Oc2ccc(NC(=O)Nc3ccc(C(F)(F)F)cc3)cc2C(=O)N([C@@H](C)CO)C[C@@H]1C` reads “inactive”; that for `COc1ccc(S(=O)(=O)Nc2ccc3c(c2)C(=O)N([C@@H](C)CO)C[C@H](C)[C@@H](CN(C)Cc2ccc(Cl)c(Cl)c2)OCCCC[C@@H](C)O3)cc1`, “active”.
The result for `C[C@@H]1CN([C@H](C)CO)C(=O)Cc2cc(NC(=O)Nc3cccc4ccccc34)ccc2O[C@@H]1CN(C)Cc1ccncc1` reads “active”.
The result for `Cc1cc(=O)n2c(C)nnc2[nH]1` reads “inactive”; that for `Cc1ccc(S(=O)(=O)Nc2ccc3c(c2)C(=O)N([C@H](C)CO)C[C@H](C)[C@@H](CN(C)C(=O)Nc2ccc(C(F)(F)F)cc2)OCCCC[C@H](C)O3)cc1`, “inactive”.
Take `Cc1ccc(S(=O)(=O)N(C)C[C@H]2Oc3ccc(NS(C)(=O)=O)cc3CC(=O)N([C@H](C)CO)C[C@@H]2C)cc1`: the cytotoxicity call was “inactive”.
The result for `C[C@H](CO)N1C[C@H](C)[C@@H](CN(C)S(=O)(=O)c2ccc(F)cc2)OCCCC[C@H](C)Oc2ccc(NC(=O)C3CCCCC3)cc2C1=O` reads “inactive”.

These data come from the antibiotic and cytotoxicity screens of Wong et al. (2023).
